This note sets out measurements from PubChem BioAssay.

Structures are written as SMILES. Values without a mark were called inactive. No rule for the calls is given here. Positions of bridges follow the written chain, without caps; N, C: chain ends. Non-standard residues stand in square brackets, D forms with d. Residues, ends and D or L forms follow the SMILES beside them. ξ: configuration not given here. *: point of attachment. ξDab(CH2SO3H) = NC(CCNCS(=O)(=O)O)C(=O)O; Heptanoyl(6-Me) = CC(C)CCCCC(=O)*; Dab = NCC[CH](N)C(=O)O

The test system of the test is Aerobactin synthetase IucA (Klebsiella pneumoniae hvKP1). Nature of the test: IucA enzyme inhibition, primary screen, biochemical, Spectrum library (AID 1346200).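 Also: 100% = wells without compound and 0% = wells lacking enzyme.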 The settings on record: malachite green pyrophosphate, A620, at 8 µM, active compounds read low.
For the compound `NC1(C(=O)O)CCCC1`, the activity remaining is 117%. For `CCC(C)C1NC(=O)C(CCNCS(=O)(=O)O)NC(=O)C(NC(=O)C(CCNCS(=O)(=O)O)NC(=O)C(NC(=O)C(CCNCS(=O)(=O)O)NC(=O)CCCCC(C)C)C(C)O)CCNC(=O)C(C(C)O)NC(=O)C(CCNCS(=O)(=O)O)NC(=O)C(CCNCS(=O)(=O)O)NC(=O)C(C(C)CC)NC1=O` (stereo not given) ({Heptanoyl(6-Me)}-[ξDab(CH2SO3H)]T[ξDab(CH2SO3H)][Dab][ξDab(CH2SO3H)]II[ξDab(CH2SO3H)][ξDab(CH2SO3H)]T; lactam 4-C; configuration not given here), the activity remaining was 120%.

For the compound `CCOC(N)=O`, the activity remaining was 107%. As to `CC1CCCC(C)N1NC(=O)c1ccc(Cl)c(S(N)(=O)=O)c1` (stereo not given), the activity remaining is 121%. Turning to `O=c1ccn([C@@H]2O[C@H](COP(=O)(O)OP(=O)(O)OP(=O)(O)O)[C@@H](O)[C@H]2O)c(=O)[nH]1`, the activity remaining was 98%. The same measure for `Oc1c(Cl)cc(Cl)c2cccnc12`: 113%; for `CC(=O)Nc1ccc(S(=O)(=O)c2ccc(NC(C)=O)cc2)cc1`: 110%; for `C=CC(C1=CC(=O)C=CC1=O)c1ccccc1` (stereo not given): 119%.

For the compound `COc1ccc2cc3[n+](cc2c1OC)CCc1cc2c(cc1-3)OCO2`, the activity remaining is 86.3%. Take `CC(=O)OC(C)(C)[C@@H]1Cc2cc3ccc(=O)oc3cc2O1`: the activity remaining was 95.5%.

For `CC12CCC3c4ccc(OCc5ccccc5)cc4CCC3C1C[C@@H](O)[C@@H]2O` (stereo not given in full), the activity remaining is 119%. `COc1cc(O)ccc1C(C)=O`: the activity remaining is 124%. With `CC(=O)OCC(CCn1cnc2cnc(N)nc21)COC(C)=O`, the activity remaining was 121%. The same measure for `CNCc1ccccc1`: 108%; for `CCCCCCCCCCC[C@@H](C[C@H]1OC(=O)[C@H]1CCCCCC)OC(=O)[C@@H](CC(C)C)NC=O`: 112%; for `CC[C@@H]1OC(=O)C[C@@H](O)[C@H](C)[C@@H](O[C@@H]2O[C@H](C)[C@@H](O)[C@H](N(C)C)[C@H]2O)[C@@H](CCN2C[C@H](C)C[C@H](C)C2)C[C@@H](C)C(=O)/C=C/C(C)=C\[C@@H]1CO[C@@H]1O[C@H](C)[C@@H](O)[C@@H](OC)[C@H]1OC`: 112%. For the compound `Cc1noc(NS(=O)(=O)c2ccc(N)cc2)c1C`, the activity remaining is 117%. The value for `CO[C@@]1(NC(=O)CSCC#N)C(=O)N2C(C(=O)O)=C(CSc3nnnn3C)CSC21` (stereo not given in full) was 98.6%; that for `COc1c(-c2coc3cc4c(cc3c2=O)CC(OC(C)=O)C(C)(C)O4)ccc2c1C=CC(C)(C)O2` (stereo not given) was 103%. Regarding `CC(CC(O)C1OC1(C)C)[C@@H]1CCC2(C)C3=CCC4C(C)(C)C(=O)CCC4(C)C3CC[C@@]12C` (stereo not given in full), the activity remaining was 102%. The value for `C[n+]1cccc(C(=O)[O-])c1` was 92.7%; that for `COc1ccc(-c2cc(=O)c3ccccc3o2)cc1` was 114%; that for `C=C1CCC(C2CC(=O)OC2=O)C(=O)CCC2C1CC2(C)C` (stereo not given) was 111%. The value for `CN1CCC(=C2c3ccccc3CCc3sccc32)CC1` was 123%; that for `COC1=CC(=O)C(O)=C/C1=C\C=C\c1ccccc1` was 106%; that for `COc1ccc(C(=O)CC(=O)O)c2c1C=CC(C)(C)O2` was 108%. On to `COc1ccc(-c2coc3cc(OC(C)=O)cc(OC(C)=O)c3c2=O)cc1`, for which the activity remaining is 92.5%. The same measure for `COc1c(O)cc2oc3cc(O)c(CC=C(C)C)c(O)c3c(=O)c2c1CC=C(C)C`: 93%; for `CCC(C)C(=O)O[C@H]1C[C@H](O)C=C2C=C[C@H](C)[C@H](CC[C@@H](O)C[C@@H](O)CC(=O)O)C21` (stereo not given in full): 113%. As to `COc1ccc2nc(S(=O)Cc3ncc(C)c(OC)c3C)[nH]c2c1` (stereo not given), the activity remaining is 126%. For the compound `O=C1c2c(O)cccc2Cc2cccc(O)c21`, the activity remaining is 92.3%. `NC(=NCCCCCCN=C(N)/N=C(\N)Nc1ccc(Cl)cc1)/N=C(\N)Nc1ccc(Cl)cc1`: the activity remaining was 95.5%. The same measure for `O=c1c(-c2ccccc2)coc2cc(O)cc(O)c12`: 109%. As to `NC[C@H]1O[C@H](OC2[C@@H](N)C[C@@H](N)[C@H](O[C@H]3O[C@H](CO)[C@@H](O)[C@H](N)[C@H]3O)[C@H]2O)[C@H](O)[C@@H](O)[C@@H]1O` (stereo not given in full), the activity remaining was 97%. On to `CC(=O)Oc1ccc2c(c1OC(C)=O)OCC1(O)Cc3c(cc(OC(C)=O)c(OC(C)=O)c3OC(C)=O)C21` (stereo not given), for which the activity remaining was 111%. Take `CCOC(=O)c1ccc(N)cc1`: the activity remaining is 113%. Turning to `CC(=O)OC1CCC23CC1(C)CCC2C(C)(C)CC3OC(C)=O` (stereo not given), the activity remaining was 105%.

Turning to `Nc1ncnc2c1ncn2[C@@H]1O[C@H](CO)[C@@H](O)[C@@H]1O`, the activity remaining was 107%.

In the case of `CCCC1O[C@@H]2CC3C4CCC5=CC(=O)C=CC5(C)C4[C@@H](O)CC3(C)[C@]2(C(=O)CO)O1` (stereo not given in full), the activity remaining is 115%. The value for `CC(C)c1c(O)ccc2c1CCC1[C@@](C)(CO)CCC[C@]21C` (stereo not given in full) was 101%.
